Assay results reported in the supplement of paper PMC12350171.
Where a name gives a salt, the structure may show the parent alone. A number with no mark means an inactive call.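 The calls were made as follows: active = AUC significantly below DMSO controls by Student t-fit with adjusted P under 0.01; inactive = not significantly reduced.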

These compounds were tested on Haemophilus parainfluenzae (assay: growth AUC normalised to DMSO control (fraction of control); higher = less growth inhibition, active = hit call of the paper). Conditions: 20 µM.
Outline: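 After two anaerobic passages, pathogens were added at a starting OD578 of 0.01 to pre-reduced mGAM plates holding compound at 20 μM with 1% DMSO; hemin and NAD were supplemented for Haemophilus parainfluenzae. Sealed with breathable membranes, plates were read at OD578 hourly for 24 h, in three biological replicates. The trapezoidal rule, applied up to the exponential-to-stationary transition, gave the growth-curve AUC, which was normalised to DMSO controls on the same plate.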
CCc1cc(C(N)=S)ccn1 [Ethionamide] was tested, and the “growth AUC normalised to DMSO control” value was 0.983. C#C[C@]1(OC(C)=O)CC[C@H]2[C@@H]3CCC4=C[C@@H](OC(C)=O)CC[C@@H]4[C@H]3CC[C@@]21C [Ethynodiol diacetate] was tested, and the “growth AUC normalised to DMSO control” value was 0.974. With CC(C)Cc1ccc([C@H](C)C(=O)O)cc1 [(S,+) Ibuprofen] the “growth AUC normalised to DMSO control” value was 0.941. NC(=O)N1c2ccccc2CC(=O)c2ccccc21 [Oxcarbazepine] was tested, and the “growth AUC normalised to DMSO control” value was 0.954. CC=C(C)C(=O)OC1C(OC(C)=O)C2(CO)C(O)CC3(C)C(=CCC4C5(C)CCC(OC6OC(C(=O)O)C(OC7OC(CO)C(O)C(O)C7O)C(O)C6OC6OC(CO)C(O)C(O)C6O)C(C)(CO)C5CCC43C)C2CC1(C)C (stereo not drawn) [Beta-Escin] was tested, and the “growth AUC normalised to DMSO control” value was 1.01. CCCc1cc(=O)[nH]c(=S)[nH]1 [Propylthiouracil] was tested, and the “growth AUC normalised to DMSO control” value was 0.991. For CCOC1O[C@H]([C@@H](COCc2ccccc2)OCc2ccccc2)[C@H](OCc2ccccc2)[C@H]1O (some centres undefined) [Tribenoside], the “growth AUC normalised to DMSO control” value was 0.941. In the case of COc1cc(C(=O)NCc2ccc(OCCN(C)C)cc2)cc(OC)c1OC [Trimethobenzamide hydrochloride], the “growth AUC normalised to DMSO control” value is reported as 1.05. In the case of CO[C@H]1/C=C/O[C@@]2(C)Oc3c(C)c(O)c4c(O)c(c(/C=N/N5CCN(C)CC5)c(O)c4c3C2=O)NC(=O)/C(C)=C\C=C\[C@H](C)[C@H](O)[C@@H](C)[C@@H](O)[C@@H](C)[C@H](OC(C)=O)[C@@H]1C [Rifampicin], the “growth AUC normalised to DMSO control” value is reported as 0.0335 (active). In the case of CC(=O)NS(=O)(=O)c1ccc(N)cc1 [Sulfacetamide sodic hydrate], the “growth AUC normalised to DMSO control” value is reported as 1.03. For CCC1NC(=O)c2cc(S(N)(=O)=O)c(Cl)cc2N1 (centres undefined) [Quinethazone], the “growth AUC normalised to DMSO control” value was 1.16. In the case of CCC(Cc1c(I)cc(I)c(N)c1I)C(=O)O (centres undefined) [Iopanoic acid], the “growth AUC normalised to DMSO control” value is reported as 0.971. In the case of CC(CN1c2ccccc2Sc2ccccc21)N(C)C (centres undefined) [Promethazine hydrochloride], the “growth AUC normalised to DMSO control” value is reported as 0.954. For CC(=O)[C@H]1CC[C@H]2[C@@H]3CCC4=CC(=O)CC[C@]4(C)[C@H]3CC[C@]12C [Progesterone], the “growth AUC normalised to DMSO control” value was 1.03. For Clc1ccc2nsnc2c1NC1=NCCN1 [Tizanidine hydrochloride], the “growth AUC normalised to DMSO control” value was 0.965. In the case of CN1CCC(=C2c3ccccc3C=Cc3ccccc32)CC1 [Cyproheptadine hydrochloride], the “growth AUC normalised to DMSO control” value is reported as 0.921. For C(=C\c1ccccc1)/CN1CCN(C(c2ccccc2)c2ccccc2)CC1 [Cinnarizine], the “growth AUC normalised to DMSO control” value was 0.817. For C[C@]12CCC(=O)C=C1C=C[C@@H]1[C@@H]2CC[C@@]2(C)[C@H]1CC[C@@]21CCC(=O)O1 [Canrenone], the “growth AUC normalised to DMSO control” value was 1. Cc1c(C)c2c(c(C)c1O)CCC(C)(C(=O)O)O2 (centres undefined) [Trolox] was tested, and the “growth AUC normalised to DMSO control” value was 1. In the case of CC(=O)O[C@H]1C(=O)[C@@]2(C)[C@H]([C@H](OC(=O)c3ccccc3)[C@]3(O)C[C@H](OC(=O)[C@H](O)[C@@H](NC(=O)c4ccccc4)c4ccccc4)C(C)=C1C3(C)C)[C@]1(OC(C)=O)CO[C@@H]1C[C@@H]2O [Paclitaxel], the “growth AUC normalised to DMSO control” value is reported as 1.08. With C#CCN(C)Cc1ccccc1 [Pargyline hydrochloride] the “growth AUC normalised to DMSO control” value was 0.979. Cc1cccc(C)c1NC(=O)CN1CCN(CCCC(c2ccc(F)cc2)c2ccc(F)cc2)CC1 [Lidoflazine] was tested, and the “growth AUC normalised to DMSO control” value was 1.02. With CC1c2cccc(O)c2C(O)=C2C(=O)C3(O)C(O)=C(C(N)=O)C(=O)C(N(C)C)C3C(O)C21 (centres undefined) [Doxycycline hydrochloride] the “growth AUC normalised to DMSO control” value was 0.0238 (active). COC(=O)C1=C(C)NC(C)=C(C(=O)OC)C1c1ccccc1[N+](=O)[O-] [Nifedipine] was tested, and the “growth AUC normalised to DMSO control” value was 0.998. With c1ccc(C2CN3CCSC3=N2)cc1 (centres undefined) [Tetramisole hydrochloride] the “growth AUC normalised to DMSO control” value was 0.997. CCCc1nc2c(C)cc(-c3nc4ccccc4n3C)cc2n1Cc1ccc(-c2ccccc2C(=O)O)cc1 [Telmisartan] was tested, and the “growth AUC normalised to DMSO control” value was 1.03. With CO[C@@]1(NC(=O)C(C(=O)O)c2ccc(O)cc2)C(=O)N2C(C(=O)O)=C(CSc3nnnn3C)CO[C@@H]21 (some centres undefined) [Moxalactam disodium salt] the “growth AUC normalised to DMSO control” value was 0.076 (active). CN(C)[C@@H]1C(=O)C(C(=O)NCNCCCC[C@H](N)C(=O)O)=C(O)[C@@]2(O)C(=O)C3=C(O)c4c(O)cccc4[C@@](C)(O)[C@H]3C[C@@H]12 [Lymecycline] was tested, and the “growth AUC normalised to DMSO control” value was 0.935. With COc1c(N2CCNC(C)C2)c(F)cc2c(=O)c(C(=O)O)cn(C3CC3)c12 (centres undefined) [Gatifloxacin] the “growth AUC normalised to DMSO control” value was 0.0535 (active). C#C[C@]1(O)CC[C@H]2[C@@H]3CCC4=C(CCC(=O)C4)[C@H]3CC[C@@]21C [Norethynodrel] was tested, and the “growth AUC normalised to DMSO control” value was 0.989. With NS(=O)(=O)c1cc2c(cc1Cl)N=CNS2(=O)=O [Chlorothiazide] the “growth AUC normalised to DMSO control” value was 1.01. With Nc1ccc(S(=O)(=O)Nc2ccnn2-c2ccccc2)cc1 [Sulfaphenazole] the “growth AUC normalised to DMSO control” value was 0.925. With CC(=O)OCC(=O)[C@@]12N=C(C)O[C@@H]1C[C@H]1[C@@H]3CCC4=CC(=O)C=C[C@]4(C)[C@H]3[C@@H](O)C[C@@]12C [Deflazacort] the “growth AUC normalised to DMSO control” value was 1.02. For CCCOc1ccccc1-c1nc2[nH]nnc2c(=O)[nH]1 [Zaprinast], the “growth AUC normalised to DMSO control” value was 1.01. CCOc1nc2cccc(C(=O)O)c2n1Cc1ccc(-c2ccccc2-c2nnn[nH]2)cc1 [Candesartan] was tested, and the “growth AUC normalised to DMSO control” value was 1.05. CC1CC(OC(=O)c2ccccc2O)CC(C)(C)C1 (centres undefined) [Homosalate] was tested, and the “growth AUC normalised to DMSO control” value was 0.983. With CN[C@@H]1[C@H](O)[C@H](NC)[C@H]2O[C@@]3(O)C(=O)C[C@@H](C)O[C@H]3O[C@@H]2[C@H]1O [Spectinomycin dihydrochloride] the “growth AUC normalised to DMSO control” value was 0.117 (active). With C=C1C[C@H]2[C@@H]3C=C(C)C4=CC(=O)CC[C@]4(C)[C@H]3CC[C@]2(C)[C@@]1(OC(C)=O)C(C)=O [Melengestrol acetate] the “growth AUC normalised to DMSO control” value was 1.06. In the case of N=C(N)NC(=N)NCCc1ccccc1 [Phenformin hydrochloride], the “growth AUC normalised to DMSO control” value is reported as 1.04.
